# Reference: PubChem BioAssay (Tox21)
# Unmarked numbers belong to inactive results. Records with an inconclusive call do not appear. Entries that show only a call come without a potency. The source made the active and inactive calls. Unless noted, the call rests on the fitted dose curve; in most records, active means well fitted curve in the direction sought with a large enough effect in the repeat runs; inconclusive means weak or mixed curves; inactive means no such curve, though single readings can be large; an effect the other way counts as inactive or inconclusive.
# What was measured:
# [1] = qHTS assay for small molecules that induce genotoxicity in human embryonic kidney cells expressing luciferase-tagged ATAD5 (AID 651632); further: nearly all actives have a fitted effect of over 15% in size
# How it was run: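 Reporter cells (HEK293T) express luciferase-tagged ATAD5, a protein that accumulates after DNA damage. Treat 16 hr at 37C/5% CO2, add Amplite, wait 30 min at RT, and read luminescence.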
# [2] = qHTS assay for small molecule agonists of the p53 signaling pathway - cell viability (AID 651633; calls by dose curve;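 further: p53RE-bla HCT reporter cells with a stable beta-lactamase p53 reporter; series mostly up to about 83 µM; nearly all actives have a fitted effect of over 30% in size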)
# How it was run: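 p53RE-bla cells, seeded at 4,000 per well and rested 5 h at 37 C/5% CO2, received compounds in DMSO for 16 h at 37 C. CellTiter-Glo was then added, and luminescence was read after 30 min at room temperature to gauge cytotoxicity.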
# [3] = qHTS assay for small molecule disruptors of the mitochondrial membrane potential - cell viability (AID 720634; calls by dose curve;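 further: human HepG2 liver cancer cells; series mostly up to about 83 µM; nearly all actives have a fitted effect of over 20% in size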)
# How it was run: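 Measuring cytotoxicity alongside mitochondrial potential, the screen quantified ATP by luminescence in HepG2 cells after 1 hr compound incubation and a 30 min room-temperature CellTiter-Glo step.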
# [4] = qHTS assay to test for compound auto fluorescence at 590 nm (red) in HepG2 cells (AID 720674)
# How it was run: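 Intrinsic compound fluorescence in the red window (Ex/Em 540/590 nm) is measured in attached HepG2 cells exposed for 1 hr, DMSO vehicle as baseline, benchmarked to Rose Bengal sodium.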
# [5] = qHTS assay to test for compound auto fluorescence at 535 nm (green) in HepG2 cells (AID 720675)
# [6] = qHTS assay to test for compound auto fluorescence at 460 nm (blue) in HEK293 cells (AID 720678)
# How it was run: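 Blue read-out at excitation 405 nm and emission 460 nm follows overnight compound exposure of HEK293 cells at 37C in 5% CO2. Activity is given as auto fluorescence equivalency to triamterene.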
# [7] = qHTS assay to test for compound auto fluorescence at 590 nm (red) in HEK293 cells (AID 720679)
# How it was run: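 Red channel, Ex/Em 540/590nm; signal expressed as equivalency to Rose Bengal sodium. HEK293, 2,000 cells/well, 10% dialyzed FBS; 23 nL compound pinned after 4-5 hr attachment; overnight 37C/5% CO2 before reading.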
# [8] = qHTS assay to test for compound auto fluorescence at 535 nm (green) in HEK293 cells (AID 720680)
# [9] = qHTS assay to test for compound auto fluorescence at 460 nm (blue) in HEK293 cell free culture (AID 720681)
# How it was run: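 Test compounds were pinned into cell-free culture medium (DMEM with 10% FBS) and fluorescence was read directly at Ex/Em 405/460 nm. Signals were expressed as fluorescence equivalents of triamterene, with DMSO vehicle as control.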
# [10] = qHTS assay to test for compound auto fluorescence at 535 nm (green) in HEK293 cell free culture (AID 720682)
# How it was run: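 Steps: dispense DMEM/10% FBS into empty wells; pin in compound or DMSO; measure fluorescence at 485/535 nm. Values are fluorescein equivalents.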
# [11] = qHTS assay to test for compound auto fluorescence at 590 nm (red) in HEK293 cell free culture (AID 720683)
# How it was run: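 Tox21 10K library compounds were pinned into cell-free DMEM with 10% FBS and fluorescence was read at excitation 540 nm. Activity is expressed as Rose Bengal sodium equivalency.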
# [12] = qHTS assay to test for compound auto fluorescence at 590 nm (red) in HepG2 cell free culture (AID 720684)
# How it was run: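 Measured in medium alone (MEM containing 10% FBS) following pintool addition of compound; emission at 590 nm with 540 nm excitation, referenced to Rose Bengal sodium.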
# [13] = qHTS assay to test for compound auto fluorescence at 460 nm (blue) in HepG2 cell free culture (AID 720685)
# How it was run: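 Compound (23 nL) or DMSO pinned into cell-free MEM with 10% FBS; blue fluorescence read at 405/460 nm excitation/emission, expressed as auto-fluorescence equivalency to triamterene.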
# [14] = qHTS assay to test for compound auto fluorescence at 535 nm (green) in HepG2 cell free culture (AID 720686)
# [15] = qHTS assay to test for compound auto fluorescence at 460 nm (blue) in HepG2 cells (AID 720687)
# How it was run: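 Cells (2,000/well in MEM with 10% FBS) attached overnight at 37 C, then were exposed to compound or DMSO for 1 hr at 37 C, 5% CO2. Fluorescence read at Ex/Em 405/460 nm, expressed as triamterene-equivalent signal.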
# [16] = qHTS assay for small molecules that induce genotoxicity in human embryonic kidney cells expressing luciferase-tagged ATAD5 - cell viability (AID 651634; calls by dose curve; further: nearly all actives have a fitted effect of over 25% in size)
# How it was run: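 Seeding of 2,000 HEK293T ATAD5-luciferase cells per well preceded pin-tool compound transfer. Plates sat 15.5 hr at 37C under 5% CO2, then fluorescence was read after 30 min with CellTiter-Fluor.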
# [17] = qHTS assay for small molecule disruptors of the mitochondrial membrane potential (AID 720635); further: potency means the concentration at half of the fitted maximal effect
# How it was run: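 HepG2 cells (2,000/well) attached overnight at 37C, then took compound for 1 hr at 37C, 5% CO2. Mito-MPS dye was added for 30 min; fluorescence was read at 490/535 nm (monomers) and 540/590 nm (aggregates).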
# [18] = molecular target: Glucocorticoid receptor (Homo sapiens) (UniProt P04150); assay: qHTS assay to identify small molecule antagonists of the glucocorticoid receptor (GR) signaling pathway (AID 720692; active means well fitted inhibition curve with a large enough effect in the signal ratio in the repeat runs, not every such curve was filed as active; the % refers to the signal ratio; further: potency means the concentration at half of the fitted maximal effect)
# How it was run: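 Dexamethasone (5 nM final) stimulated a stably integrated GRE-beta-lactamase reporter in HeLa cells during 18 h co-incubation with compounds; signal was quantified as fluorescence intensity of B/G FRET substrate after 2 h.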
# [19] = molecular target: Glucocorticoid receptor (Homo sapiens) (UniProt P04150); assay: qHTS assay to identify small molecule agonists of the glucocorticoid receptor (GR) signaling pathway (AID 720691; active means well fitted activation curve with a large enough effect in the signal ratio in the repeat runs, not every such curve was filed as active; the % refers to the signal ratio)
# How it was run: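 Reporter read-out: fluorescence intensity following 2 h room-temperature LiveBLAzer B/G FRET substrate loading. Prior step: GR-bla HeLa cells held 4 h, then treated 18 h at 37 C.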
# Sequence of Glucocorticoid receptor (Homo sapiens) (P04150 whole entry, looked up): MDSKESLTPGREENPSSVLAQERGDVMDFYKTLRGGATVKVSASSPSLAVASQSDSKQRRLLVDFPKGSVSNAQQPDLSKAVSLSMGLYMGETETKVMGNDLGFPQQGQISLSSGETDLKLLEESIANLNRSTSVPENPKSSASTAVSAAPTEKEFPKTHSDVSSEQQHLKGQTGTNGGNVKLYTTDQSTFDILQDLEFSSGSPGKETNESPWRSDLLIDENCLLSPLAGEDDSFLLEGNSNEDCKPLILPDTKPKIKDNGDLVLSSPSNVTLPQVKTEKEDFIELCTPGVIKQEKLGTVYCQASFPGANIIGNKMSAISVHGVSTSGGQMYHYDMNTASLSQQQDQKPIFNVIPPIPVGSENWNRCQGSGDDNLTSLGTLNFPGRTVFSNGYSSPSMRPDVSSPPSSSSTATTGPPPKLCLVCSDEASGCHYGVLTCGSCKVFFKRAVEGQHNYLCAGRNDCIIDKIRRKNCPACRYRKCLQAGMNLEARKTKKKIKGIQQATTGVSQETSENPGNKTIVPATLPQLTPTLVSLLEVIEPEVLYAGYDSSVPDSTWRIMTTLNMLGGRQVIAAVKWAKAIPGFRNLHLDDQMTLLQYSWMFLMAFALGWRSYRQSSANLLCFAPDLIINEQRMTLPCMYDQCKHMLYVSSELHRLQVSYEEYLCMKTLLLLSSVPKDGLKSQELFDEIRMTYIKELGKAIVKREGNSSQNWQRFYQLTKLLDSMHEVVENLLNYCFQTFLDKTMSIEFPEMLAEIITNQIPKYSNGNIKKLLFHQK
Compound,Potency [1],Potency [2],Potency [3],outcome [4],outcome [5],Potency [6],outcome [7],outcome [8],Potency [9],outcome [10],outcome [11],outcome [12],Potency [13],outcome [14],Potency [15],Potency [16],Potency [17],Potency [18],Potency [19]
Cc1cc(C)c(S(=O)(=O)O)cc1N=Nc1cc(S(=O)(=O)O)c2ccccc2c1O,inactive,inactive,inactive,inactive,inactive,inactive,inactive,inactive,inactive,inactive,inactive,inactive,inactive,inactive,inactive,–,–,–,–
CN(c1nccc(=O)[nH]1)C1CCN(c2nc3ccccc3n2Cc2ccc(F)cc2)CC1,inactive,inactive,inactive,inactive,inactive,inactive,inactive,inactive,inactive,–,inactive,inactive,inactive,inactive,inactive,inactive,–,–,–
Cc1nc2ccccc2n1Cc1ccc(Cl)cc1,inactive,–,–,–,inactive,inactive,inactive,inactive,–,inactive,inactive,inactive,inactive,inactive,inactive,inactive,–,–,–
CN1CCC[C@@H]1c1cccnc1,inactive,–,inactive,inactive,inactive,inactive,inactive,inactive,–,inactive,inactive,–,–,inactive,inactive,inactive,inactive,–,–
SC1CCCC1,inactive,–,inactive,inactive,inactive,inactive,inactive,inactive,inactive,inactive,inactive,inactive,inactive,inactive,inactive,inactive,–,–,–
COC(=O)C(C)=O,inactive,–,inactive,inactive,inactive,inactive,inactive,inactive,inactive,inactive,inactive,inactive,inactive,inactive,inactive,inactive,–,inactive,–
CN(C)CC/C=C1\c2ccccc2COc2ccccc21,–,inactive,inactive,inactive,inactive,inactive,inactive,inactive,inactive,inactive,inactive,–,inactive,inactive,inactive,inactive,–,inactive,inactive
CCOC(=O)[C@H](CCc1ccccc1)N[C@H]1CCc2ccccc2N(CC(=O)O)C1=O,inactive,–,inactive,inactive,inactive,–,inactive,inactive,–,inactive,inactive,inactive,inactive,inactive,–,inactive,–,–,–
COc1ccc([C@@H]2Sc3ccccc3N(CCN(C)C)C(=O)[C@@H]2OC(C)=O)cc1,inactive,–,inactive,inactive,inactive,inactive,inactive,inactive,inactive,inactive,inactive,inactive,inactive,inactive,inactive,inactive,–,–,–
Cn1c(NCCN(CCO)CCCc2ccc([N+](=O)[O-])cc2)cc(=O)n(C)c1=O,inactive,–,inactive,inactive,inactive,inactive,inactive,inactive,inactive,inactive,inactive,inactive,inactive,–,inactive,inactive,–,inactive,–
CN(C)CCCNCCCN,inactive,–,inactive,inactive,inactive,inactive,inactive,inactive,inactive,inactive,inactive,–,–,inactive,inactive,inactive,–,inactive,inactive
C=CC(=O)OCC(C)OCC(C)OCC(C)OC(=O)C=C (stereo not given),–,–,inactive,–,inactive,inactive,inactive,inactive,inactive,inactive,inactive,inactive,inactive,inactive,inactive,–,–,43.6 µM (active),inactive
CC(Cc1cccc(C(F)(F)F)c1)NCCOC(=O)c1ccccc1 (stereo not given),inactive,–,inactive,inactive,inactive,inactive,inactive,inactive,inactive,inactive,inactive,–,inactive,inactive,inactive,–,–,inactive,–
CCCCCCCCC(CO)CCCCCC (stereo not given),inactive,–,inactive,inactive,inactive,inactive,inactive,inactive,–,inactive,inactive,inactive,inactive,inactive,inactive,inactive,–,–,inactive
CCOC(=O)C1=C(C)NC(C)=C(C(=O)OC)C1c1cccc([N+](=O)[O-])c1 (stereo not given),inactive,inactive,–,inactive,inactive,inactive,inactive,inactive,inactive,–,inactive,inactive,inactive,inactive,inactive,–,26.6 µM (active),–,–
CC1(C)CCC(C)(C)c2cc(NC(=O)c3ccc(C(=O)O)cc3)ccc21,inactive,–,inactive,inactive,inactive,inactive,inactive,inactive,inactive,inactive,inactive,inactive,inactive,–,inactive,–,24.8 µM (active),–,–
CN1CCC(=C2c3ccccc3C=Cc3ccccc32)CC1,inactive,–,inactive,inactive,inactive,inactive,inactive,inactive,–,inactive,inactive,inactive,inactive,inactive,inactive,inactive,–,–,inactive
